PMC4336329 (PLoS ONE, 2015)
About 14,000 (4.5%) of roughly 310,000 compounds showed an effect of 50% or more. Effects have a minus sign here. The list comes from a sample in which strong results are over-represented; it also holds similar structures and randomly drawn compounds.

The molecules below were run against human ether-à-go-go-related gene (hERG) potassium channel (human, UniProt Q12809) (assay: primary screen, population patch clamp on CHO cells stably expressing hERG; higher = less effect of the substance).
Sequence of human ether-à-go-go-related gene (hERG) potassium channel (Q12809 whole entry, looked up): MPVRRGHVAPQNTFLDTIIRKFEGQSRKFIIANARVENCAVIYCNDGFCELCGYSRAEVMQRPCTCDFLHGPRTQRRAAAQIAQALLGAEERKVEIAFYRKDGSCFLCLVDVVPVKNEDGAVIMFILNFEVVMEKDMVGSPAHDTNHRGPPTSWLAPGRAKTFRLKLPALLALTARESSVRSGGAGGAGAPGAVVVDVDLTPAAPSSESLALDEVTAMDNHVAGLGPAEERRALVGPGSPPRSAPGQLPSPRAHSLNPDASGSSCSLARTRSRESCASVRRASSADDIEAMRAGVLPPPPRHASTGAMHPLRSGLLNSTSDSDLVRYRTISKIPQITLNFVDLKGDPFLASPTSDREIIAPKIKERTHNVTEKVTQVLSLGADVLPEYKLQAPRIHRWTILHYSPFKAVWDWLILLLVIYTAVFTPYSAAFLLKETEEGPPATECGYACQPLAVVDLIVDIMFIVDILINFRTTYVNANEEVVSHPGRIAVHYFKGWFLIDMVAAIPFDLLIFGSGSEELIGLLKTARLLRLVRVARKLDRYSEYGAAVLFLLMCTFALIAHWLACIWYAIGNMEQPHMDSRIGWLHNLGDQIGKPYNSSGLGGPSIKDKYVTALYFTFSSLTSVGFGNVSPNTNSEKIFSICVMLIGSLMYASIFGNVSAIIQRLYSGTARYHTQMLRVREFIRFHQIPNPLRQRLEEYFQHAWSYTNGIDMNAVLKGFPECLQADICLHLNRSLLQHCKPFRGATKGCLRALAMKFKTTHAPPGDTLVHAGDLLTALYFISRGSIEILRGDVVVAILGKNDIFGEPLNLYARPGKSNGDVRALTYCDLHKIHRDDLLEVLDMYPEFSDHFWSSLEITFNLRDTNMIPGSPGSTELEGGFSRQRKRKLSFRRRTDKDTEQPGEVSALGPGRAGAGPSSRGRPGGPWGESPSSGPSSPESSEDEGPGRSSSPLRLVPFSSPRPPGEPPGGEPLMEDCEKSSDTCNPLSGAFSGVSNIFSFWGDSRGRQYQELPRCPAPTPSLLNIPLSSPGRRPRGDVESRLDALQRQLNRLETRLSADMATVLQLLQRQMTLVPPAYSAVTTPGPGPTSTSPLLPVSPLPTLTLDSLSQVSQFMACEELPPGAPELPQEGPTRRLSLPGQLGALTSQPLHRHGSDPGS
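Further: peak tail current of the secondary pulse compared with the same well before compound.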

SMILES	hERG current change (%, negative = inhibition) at 10uM [%]
Cc1c(OCC(N)=O)ccc2c(-c3ccccc3)cc(=O)oc12	5.53
C=CCN(c1ccccc1)S(=O)(=O)c1cccc(C(=O)NCC(c2ccc(F)cc2)N2CCOCC2)c1 (stereo not drawn)	-29.6
COc1ccccc1C(=O)NCC(=O)N1CC=C(c2ccccc2)CC1	6.76
CCOC(=O)C1CCCN(S(=O)(=O)c2ccc3c(c2)CC(C)N3C(=O)C2CC2)C1 (stereo not drawn)	9.65
COc1ccc(CC(=O)NCC2CCCN(Cc3ccc(F)cc3F)C2)cc1 (stereo not drawn)	-17.5
O=C(COc1ccc2c(c1)oc(=O)c1ccccc12)NCCN1CCOCC1	-11
COc1cccc(CNn2c(-c3cccc(C)c3)nc3ccccc3c2=O)c1	-9.77
CCOc1ccc2nc(SCC(=O)NCc3ccccc3)[nH]c2c1	2.63
CC1CC(C)CN(CCCNC(=O)C2CCN(c3nnc(-n4cccc4)s3)CC2)C1 (stereo not drawn)	-28.3
CC1(C)CC2CC(C)(CN2C(=O)COC(=O)c2cccc(O)c2)C1 (stereo not drawn)	6.76
Cc1nc(NCCc2ccc(O)cc2)c2nnn(Cc3ccccc3)c2n1	0.0141
CCOC(=O)C1CCN(C(=O)c2cccc(S(=O)(=O)N3c4ccccc4CC3C)c2)CC1 (stereo not drawn)	-35.7
CCCNC(=O)OC[C@H]1O[C@H](CCO/N=C/C[C@@H]2C=C[C@H](OC(C)=O)[C@@H](COC(C)=O)O2)C=C[C@@H]1Oc1ccc(OC)cc1	-59.7
O=C(NCCC1=CCCCC1)c1ccc(F)cc1	-9.04
Cc1ccc(-c2nc3ccc([N+](=O)[O-])cc3[nH]2)cc1	-3.49
CCCn1c(=S)[nH]c2cc(C(=O)NCC3CCCO3)ccc2c1=O (stereo not drawn)	3.73
COc1ccc(N=C2NC(=O)CS2)c([N+](=O)[O-])c1	11.4
O=C(Nc1ccc2nc3n(c(=O)c2c1)CCCC3)c1cccc(F)c1	-43.9
O=c1c2ccccc2ncn1-c1ccccc1[N+](=O)[O-]	11.9
COc1ccc(CNC(=O)C23CN(Cc4ccccc4)CC2C(c2ccc([N+](=O)[O-])cc2)=NO3)cc1 (stereo not drawn)	-40.5
O=C(Cn1c(C(=O)N2CCN(C3CCCC3)CC2)cc2sccc21)c1ccccc1	-76.1
CN1c2ccccc2C(C)(C)C12C=Cc1cc(O)ccc1O2 (stereo not drawn)	-5.61
Cc1cccc2cc(CN(CCN3CCCC3)C(=O)NC3CCCCC3)c(=O)[nH]c12	-57
CSCCC(NC(=O)c1ccccc1Cl)C(=O)N1CCCCCCC1 (stereo not drawn)	-6.4
O=C(NCCN1CCOCC1)c1ccc(CSc2nc3ccncc3n2Cc2ccc(F)cc2)cc1	-8.35
COc1ccc(OC)c(CCNC(=O)CCc2nnc3ccc(N4CCOCC4)nn23)c1	16.1

SMILES	hERG current change (%, negative = inhibition) at 10uM [%]
COc1ccc(C(=O)COC(=O)Cn2cnc3c2c(=O)n(C)c(=O)n3C)c(OC)c1	3.76
COc1ccc(S(=O)(=O)N2CCCCC2)cc1NC(=O)CCc1nc2ccccc2c(=O)[nH]1	0.795
CC(Oc1ccccc1)C(=O)N1CCN(C(=O)C(C)Oc2ccccc2)CC1 (stereo not drawn)	8.52
COc1cc(C2C(C#N)=C(N)Oc3cc(O)ccc32)cc(OC)c1OC (stereo not drawn)	4.91
CCN(CC)C1CCN(C(=O)c2cc(COc3ccc(F)cc3Cl)on2)C1 (stereo not drawn)	-70
O=C(NCCCN1CCN(c2ccc(F)cc2)CC1)NC12CC3CC(CC(C3)C1)C2	-73.2
COc1cccc(-c2nn(-c3ccc(C)cc3)cc2C(=O)N2CCc3cc(OC)c(OC)cc3C2)c1	-31.7
CCOc1ccc(NC(=O)[C@@H](NC(=O)c2ccccc2)[C@@H](C)CC)cc1	2.26
COc1ccc(CNCC(O)(c2ccccc2)c2ccc(F)cc2)cc1 (stereo not drawn)	-73.3
CCOC(=O)c1oc2ccccc2c1NC(=O)c1ccccc1OC	16.6
OCCC1CN(Cc2cccn2-c2ncccn2)CCN1Cc1ccc(F)cc1 (stereo not drawn)	-73.7
O=C(COc1ccc(Cl)cc1Cl)NCc1ccco1	0.837
Cc1cc(C)n2c3c(c(C#N)c2n1)CC(C)(C)OC3	2.81
Cc1ccc2cc(C(c3nnnn3C3CCCC3)N(Cc3ccccc3)Cc3ccco3)c(=O)[nH]c2c1 (stereo not drawn)	10.7
O=C1CCN(Cc2ccccc2)CCN1[C@H](CO)Cc1ccccc1	14.5
CC(=O)NC12CC3CC(C1)CC(C(=O)Nc1nc4ccc(S(C)(=O)=O)cc4s1)(C3)C2	-1.14
O=C(CSc1nnnn1-c1ccc(F)cc1)NCc1cccs1	-0.104
COc1ccc(N2CCN(c3nc(=S)n(-c4ccccc4)c(C)c3C(C)=O)CC2)cc1	-9.97
Cc1ccc(N2CCN(C(=O)c3ccccc3)CC2)c(C)c1	-18.4
CCOc1ccc2c(c1)c(N=NC(N)=S)c(O)n2C	1.21
CC(C)NC(=O)C1CCN(C2CCN(C(=O)c3cc4c(s3)CCCCC4)CC2)CC1	-51.8
COc1ccc2c(c1)c(C(O)CN1CCC(Cc3ccccc3)CC1)c(C)n2C (stereo not drawn)	-71
Cc1nc2ccccc2c(=O)n1NC(=O)c1cccc(Cl)c1	13
O=C(CN1CCN(c2ccc(F)cc2)CC1)Nc1ccccc1	6.74
Cc1ccc(-c2c[n+](CC(=O)Nc3nc(-c4ccccc4)cs3)c3n2CCC3)cc1.[Cl-]	-54.9
